# According to PubChem BioAssay (NCATS):
# Inconclusive results are not listed. Unmarked numbers belong to inactive results. Active and inactive are the calls of the source. Calls come from the whole dose curve; as a rule, active = well fitted cell-killing curve with a large enough effect; inconclusive = small, poorly fitted or top-dose-only effect; inactive = flat fitted curve, though single readings scatter.
# Experiment: Identifying Small Molecule Inhibitors of Pancreatic Cancer Stem Cells (SN12C, Adherent) (AID 1259358);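 note: cell survival measured after 48 h of compound exposure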
# Settings: viability/growth inhibition; series mostly up to 46.1 µM; viability (percent of control): at the top concentration
# Excerpt: Progenitor-like cancer cells, often referred to as cancer stem cells (CSC), are believed to be the drivers of therapeutic resistance and rapid recurrence. CSCs are postulated to reside in specific niches characterized by low oxygen tension, limited nutrient supply, and high redox load. Selectively targeting CSC, alone or in combination with cytotoxic agents, as a means to produce durable remissions is an appealing concept. Modeling these cells in in vitro setting is an important step in finding new therapies and/or targets. Multiple reports highlight that forcing cells in culture into 3-dimensionaly architectures (spheroids) re-establishes key progenitor-like transcriptional signatures. Pancreatic cancer is among the diseases with the most dismal outlook which is driven, largely, by recurance following front-line therapies. […] In hopes of deriving new insight into the targeting of these pancreatic CSCs we examined three established pancreatic cancer cell lines in cytotoxicity assays versus a collection of approved and investigational drugs. Importantly, we screened these lines as traditional monolayer (2D) and spheroid (3D) formats to gain an appreciation of agents with differential activity.
# Multicellular tumor spheroids from Panc1, MiaPaCa-2, and the primary low-passage tissue culture line SB.06 were seeded in stem cell media (SCM) in nonadherent 6-well plates coated with hydrogel (Corning Life Sciences, Chelmsford, Mass) and pancreatic spheres generated for 14 days before screening. Cells were seeded into 1536-well solid-bottom white tissue culture treated Greiner Bio One Plates (789173-F) using a MultiDrop Combi (Thermofisher Scientific) dispenser and a small sterile cassette. One column was media alone to be used as a :"no cells" control. The plates were then covered with sterilized stainless steel gasketed lids from Kalypsys. After allowing cells to attach for 4 hours, 23 nL of test compound or control (negative control DMSO and positive control 9.2 uM Bortezomib-final) were added from a 1536-well polypropylene compound source plate to each well using a 1536 head pin tool from Kalypsys. Cells were then incubated for 48 hours at 37C, 95% relative humidity and 5% CO2. After 48 hours, plates were removed from the incubator and 3 uL of CellTiter-Glo (Promega) was added using an Aurora Flying Reagent Dispenser Bioraptor. Plates were incubated at room temperature for 10 minutes prior to reading the luminescence on the Viewlux (PerkinElmer). The relative luciferase units are used to calculate the percent activity using the activity of DMSO in the cells and no cells columns for normalization of no inhibition and full inhibition respectively.
# Potency is the fitted concentration of half-maximal effect.
SMILES,viability (percent of control) [%],Potency
Cn1c(CCCC(=O)O)nc2cc(N(CCCl)CCCl)ccc21,92.6,
CCCCC/C=C\C/C=C\C/C=C\C/C=C\CCCC(=O)NC1CC1,100,
CC1=C2C[C@@H]3[C@@H](CC=C4C[C@@H](O)CC[C@@]43C)[C@@H]2CC[C@]12O[C@H]1C[C@H](C)CN[C@H]1[C@H]2C,96,
C[C@@H]1[C@@H](CC(C[C@H]2O[C@@H]3O[C@]4(C)CC[C@@H]5[C@H](C)CC[C@@H]([C@H]2C)[C@@]35OO4)C[S+](=O)([O-])c2ccc(COC(=O)N(C)C)cc2)O[C@@H]2O[C@]3(C)CC[C@H]4[C@H](C)CC[C@@H]1[C@@]24OO3 (stereo not given in full),,118 nM (active)
Cn1cc(C2=C(c3cn(C4CCN(Cc5ccccn5)CC4)c4ccccc34)C(=O)NC2=O)c2ccccc21,110,
COC[C@H]1OC(=O)c2coc3c2[C@@]1(C)C1=C(C3=O)C2CCC(=O)[C@@]2(C)C[C@H]1OC(C)=O (stereo not given in full),99.1,
Cc1cc(SCc2sc(-c3ccc(C(F)(F)F)c(F)c3)nc2C)ccc1OCC(=O)O,103,
COc1ccc(C(=O)c2c(C)n(CCN3CCOCC3)c3ccccc23)cc1,103,
CC(O)(CS(=O)(=O)c1ccc(F)cc1)C(=O)Nc1ccc(C#N)c(C(F)(F)F)c1 (stereo not given),98.9,
C[C@]12CCC(=O)C(O)=C1CC[C@@H]1[C@@H]2CC[C@]2(C)C(=O)CC[C@@H]12,113,
